FLuc counter = counter-screen for miR-21 project: firefly luciferase inhibitors or activators; P08659; purified FLuc, Km substrates, luminescence inhibition; Potency, µM (doses to about 57.5 µM), actives largely listed as inhibitors; 360,000 compounds, 6.9% hits; AID 588342; note: nearly all actives have a fitted effect of over 55% in size
Target sequence (P08659 whole entry, looked up): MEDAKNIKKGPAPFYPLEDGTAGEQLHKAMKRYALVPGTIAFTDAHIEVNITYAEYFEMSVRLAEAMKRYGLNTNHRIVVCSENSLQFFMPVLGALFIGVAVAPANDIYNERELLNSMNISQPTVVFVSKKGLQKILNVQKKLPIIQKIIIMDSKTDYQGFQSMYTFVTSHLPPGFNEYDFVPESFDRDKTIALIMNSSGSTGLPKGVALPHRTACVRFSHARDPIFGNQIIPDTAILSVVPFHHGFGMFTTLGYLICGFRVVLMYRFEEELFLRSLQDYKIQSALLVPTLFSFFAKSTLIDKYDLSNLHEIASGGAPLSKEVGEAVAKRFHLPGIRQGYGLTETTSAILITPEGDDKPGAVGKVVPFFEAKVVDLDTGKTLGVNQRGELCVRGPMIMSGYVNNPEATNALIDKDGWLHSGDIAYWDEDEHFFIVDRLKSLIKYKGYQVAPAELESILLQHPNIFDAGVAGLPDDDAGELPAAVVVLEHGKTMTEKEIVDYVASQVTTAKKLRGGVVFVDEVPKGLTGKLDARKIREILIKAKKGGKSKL
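Biochemical qHTS of compounds, final roughly 60 µM downward over six points, against 10 nM purified firefly luciferase using Km concentrations of substrates (10 uM D-luciferin, 10 uM ATP) in Tris acetate pH 7.5 buffer; luminescence output.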
ELG1 repair inh = blocks ELG1-dependent DNA repair in HEK293T cells; HEK293T ELG1-luciferase reporter, luminescence, 16 h; DNA damage induced by 5-fluorouridine; Potency, µM (titrated, usually from 46.1 µM), usual class: inhibitors; 330,000 compounds, 2.3% hits; AID 504467; note: nearly all actives have a fitted effect of over 55% in size
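Reporter activity after DNA damage by 5-fluorouridine is monitored. Compound-treated cells incubate 16 hr at 37 °C, then ONE-Glo is added for 30 min before luminescence reading.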
NPC1 prom act = activates the NPC1 promoter | 320,000 compounds, 2.4% hits | Huh7 NPC1 promoter luciferase reporter, 24 h | Potency, µM (top dose mostly 9.22 µM), actives largely listed as activators | AID 485313; note: nearly all actives have a fitted effect of over 60% in size
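Readout is luciferase luminescence, reflecting NPC1 promoter activation in stably transfected Huh7 cells after 24 h compound exposure at 37 °C in reduced-serum medium with 10% FBS.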
ELG1 genotoxic = inducers of genotoxicity in HEK293T ELG1-luciferase cells; HEK293T ELG1-luciferase reporter, luminescence, 16 h; Potency, µM (top dose mostly 46 µM), actives largely listed as activators; 330,000 compounds, 1.3% hits; AID 504466; note: nearly all actives have a fitted effect of over 60% in size
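Cells (2,000/well) expressing the ELG1-luciferase fusion are dosed by pin tool and kept 16 hr at 37 °C, 5% CO2. Signal comes from ONE-Glo luciferase reagent after 30 min at room temperature.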
Rab9 promoter act = activators of Rab9 promoter. 320,000 compounds, 2.8% hits. Huh7 Rab9 promoter-luciferase reporter, luminescence, 24 h. Potency, µM (titrated, usually from 9.22 µM), hits mostly activators. AID 485297; note: nearly all actives have a fitted effect of over 60% in size
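Steps: seed 1500 Huh7 Rab9-luc cells per well, rest 2 h at 37 °C; add compound in DMSO; incubate 24 h; add luciferase reagent, 10 min ambient; read luminescence.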
SMN2 splice up = increases expression of the SMN2 splice variant. AID 1458. 210,000 compounds, 2.8% hits. Potency, µM (top dose mostly 46.1 µM), hits mostly activators. HEK293 SMN2-luciferase splicing reporter, luminescence, 30-36 h; note: nearly all actives have a fitted effect of over 55% in size
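HEK293 cells carry an SMN2 minigene-luciferase reporter in which exon 7 inclusion puts luciferase in frame. Cells were seeded at 2000 cells/well, attached for 10-12 hours, then exposed to compounds for 30-36 hours at 37C before ONE-Glo luminescence.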
A number is an active result; - = inactive; ? = inconclusive; . = not tested or not shown; [ ] = another dose, or the depositor's remark. A selection: hits, their analogues and other compounds. The true share with any hit is near 9.2%. Calls come from the whole dose curve; as a rule, active = well fitted curve in the direction sought with a large enough effect; inconclusive = small, poorly fitted or top-dose-only effect, or another doubt; inactive = no such curve, though single readings can be large; an effect the other way counts as inactive or inconclusive.

SMILES	FLuc counter	ELG1 repair inh	NPC1 prom act	ELG1 genotoxic	Rab9 promoter act	SMN2 splice up
OC[C@H]1O[C@@H](Oc2cc(O)cc(/C=C/c3ccc(O)cc3)c2)[C@H](O)[C@@H](O)[C@@H]1O	19µM	.	-	.	-	.
O=C(O)Cn1cc(/C=C2\SC(=O)N(c3ccccc3)C2=O)c2ccccc21	12µM	?	-	-	-	-
COc1ccc(CCN=Cc2ccccc2O)cc1OC	-	-	-	-	-	.
O=C(NCCc1ccccc1)c1ccc(CSc2nc3ccncc3n2Cc2cccc(F)c2)cc1	-	.	.	.	.	-
Nc1nnc(SCC(=O)NNC(=O)c2ccccc2)s1	-	-	-	-	-	.
CC1=C(C(N)=O)C(c2ccc(C(C)C)cc2)n2nc(SCc3ccccc3)nc2N1 (configuration not stated)	-	.	.	.	.	-
COC(=O)[C@@]1(Cc2ccc(OC)cc2)[C@H]2c3cc(C(=O)N4CCCC4)n(Cc4cc(F)cc5c4OCOC5)c3C[C@H]2CN1C(=O)c1ccccc1	.	.	.	.	.	-
COc1ccc(C(=O)O)c(O)c1OC	.	.	.	.	.	-
CC1=CC(C)(C)Nc2ccc(OC(=O)c3cccnc3)cc21	-	-	-	-	-	-
COc1ccc(CCNS(=O)(=O)c2ccc3oc(C(=O)O)c(C)c3c2)cc1OC	-	-	-	-	-	-
COCc1cc(C)nc2sc(C(=O)Nc3nccs3)c(N)c12	17µM	?	?	-	?	-
CCN(CC)c1ccc(/C=N/NC(=O)c2cccc(N3CCCC3=O)c2)cc1	15µM	?	-	-	-	-
CC(=O)Nc1ccccc1OCc1nnc(-c2ccc(Cl)cc2)o1	?	?	-	-	-	?
CCC(=O)Nc1c(-c2ccc3ccccc3c2)nc2ccccn12	3.79µM	?	-	-	?	.
O=C(CN1CCc2ccccc2C1)Nc1ccc(F)cc1	-	-	-	-	-	.
O=C(COC(=O)CC1CC2CCC1C2)Nc1ccc(Cl)c(S(=O)(=O)N2CCOCC2)c1 (configuration not stated)	-	-	-	-	-	.
CC(C)Oc1ccc(CN2CCC(n3nccc3NC(=O)CCc3ccccc3)CC2)cc1	-	?	-	-	-	.
COc1ccc(-c2cc(C(=O)Nc3sc4c(c3C#N)CCCC4)c3ccccc3n2)cc1	15.1µM	?	-	-	-	-
Cc1cc(C(=O)N/N=C/c2ccc(C)s2)n[nH]1	?	?	4µM	?	3.2µM	.
O=[N+]([O-])c1ccc(Sc2cccc[n+]2[O-])c2nonc12	4.8µM	?	-	-	-	.
COCCn1c(C)cc(C(=O)COC(=O)Cc2n[nH]c(=O)c3ccccc23)c1C	24µM	?	-	-	?	.
Cc1ccc(CNCC(=O)Nc2ccc(C)cc2Br)cc1	?	?	-	-	-	-
Cc1ccc(/C(N)=N/OC(=O)Cc2ccccc2)cc1	19µM	?	-	?	-	-
Cc1ccc(C(=O)Nc2cc3c(cc2Cl)OCCCO3)cc1	7.6µM	?	1.8µM	?	2µM	11µM
Cc1ccccc1CS(=O)(=O)Cc1ccc(C(=O)NCCc2ccc(Cl)cc2)o1	-	.	.	.	.	.
SMILES	FLuc counter	ELG1 repair inh	NPC1 prom act	ELG1 genotoxic	Rab9 promoter act	SMN2 splice up
CCC(=O)NC(=S)Nc1ccc(NC(=O)c2ccc([N+](=O)[O-])cc2Cl)cc1	-	5.8µM	-	-	-	-
CCCCC(=O)NC(c1ccc([N+](=O)[O-])cc1)c1c(O)ccc2ccccc12 (configuration not stated)	-	26µM	-	-	-	-
Cc1cccc(-n2c(C)cc(C(=O)C(=O)Nc3nncs3)c2C)c1	-	.	.	.	.	.
CCC(NC(=O)c1ccccc1NC(=O)c1ccc(C)cc1)C(=O)O (configuration not stated)	13.5µM	?	-	?	-	-
CC1(C)CC(=O)c2sc(NC(=O)CN3CCCCC3)nc2C1	-	-	-	-	-	-
Cc1ccc(SCc2cn3ccccc3n2)cc1	5.4µM	?	1.3µM	5.2µM	1.6µM	.
Cc1ccc(OCCn2cc(/C=C/C(=O)O)c3ccccc32)cc1	-	-	-	-	-	.
CCCC(=O)N1c2ccccc2[C@@H](N(C(C)=O)c2ccccc2)C[C@H]1C	-	-	-	-	-	-
O=C(/C=C/c1ccccc1)c1ccccn1	1.35µM	?	?	-	?	-
O=C(Nc1cccc(S(=O)(=O)Nc2ccccc2F)c1)c1ccc2ccccc2n1	19µM	?	-	-	-	-
Cc1ccc(Nc2nnc(SCC(=O)NC(Cc3c[nH]c4ccccc34)C(=O)O)s2)cc1 (configuration not stated)	19µM	-	-	-	-	-
O=c1oc(Nc2ccccc2F)nc2ccccc12	9.5µM	?	?	?	?	.
Nc1nc(SCc2ccccc2)ns1	?	?	-	18.4µM	?	12.6µM
CC(=O)CSc1nc2ccccc2o1	-	?	-	?	-	-
Cc1nnnn1CC(=O)Nc1ccccc1[N+](=O)[O-]	-	-	-	-	-	-
Cc1ccccc1OCC(=O)Nc1ccccc1C(=O)OCc1cc(=O)n2c(C)csc2n1	-	.	.	.	.	.
O=C(N/N=C/c1c(O)ccc2ccccc12)c1[nH]ncc1Br	6.75µM	?	-	?	-	-
CCOC(=O)N1CCC2(CC1)OC(=O)C(C)=C2C(=O)NCc1cccc(OC)c1	-	.	.	.	.	.
COC(=O)N/N=C\c1ccc(OC/C=C/c2ccccc2)c(OC)c1	-	-	-	-	-	.
COc1cc(/C=N/NC(=O)Cc2csc(N3CCOCC3)n2)cc(OC)c1O	15µM	-	-	-	-	-
NCCOc1ccccc1-c1ccccc1	-	-	-	-	4.47µM	-
Nc1ccc(C(=O)Nc2ccc(NC(=O)c3ccco3)c(O)c2)cc1	?	-	-	-	-	.
CCOC(=O)CCNC(=O)N1CCN(S(=O)(=O)c2ccc3c(ccn3C)c2)CC1	-	.	.	.	.	.
CC(=O)Nc1ccc(Nc2cc(C)nc3c(-c4ccc(Cl)cc4)c(C)nn23)cc1	-	-	-	-	-	-
O=C(/C=C\Nc1ccc2c(c1)OCO2)c1ccc2c(c1)OCO2	0.13µM	?	4µM	2.3µM	0.79µM	?
CCOc1ccc(NC(=O)Nc2cccc(C(=O)O)c2)cc1	0.0269µM	?	?	-	0.0891µM	2µM
COc1ccc(-c2c(C)nc3c(-c4ccccn4)cnn3c2N)cc1	0.54µM	?	0.32µM	1.2µM	0.32µM	.

Screens as filed in PubChem.
